# Experiments:
# Assay in all cases: DAPPL (digital affinity profiling via proximity ligation, sequencing); 10 mM Tris-HCl pH 7.5, 50 mM NaCl, 1 mM DTT, 4% glycerol, room temperature, 30 min; GST-TFs on glutathione beads, 16-mer random dsDNA library, 0.1% formaldehyde crosslink after washing; high values mean tight binding
# FLI1 = target: T1, FLI1 (Homo sapiens, UniProt Q01543 1-452); conditions: protein: recombinant; tags: N-terminal GST; dsDNA, one strand shown
# T1 sequence: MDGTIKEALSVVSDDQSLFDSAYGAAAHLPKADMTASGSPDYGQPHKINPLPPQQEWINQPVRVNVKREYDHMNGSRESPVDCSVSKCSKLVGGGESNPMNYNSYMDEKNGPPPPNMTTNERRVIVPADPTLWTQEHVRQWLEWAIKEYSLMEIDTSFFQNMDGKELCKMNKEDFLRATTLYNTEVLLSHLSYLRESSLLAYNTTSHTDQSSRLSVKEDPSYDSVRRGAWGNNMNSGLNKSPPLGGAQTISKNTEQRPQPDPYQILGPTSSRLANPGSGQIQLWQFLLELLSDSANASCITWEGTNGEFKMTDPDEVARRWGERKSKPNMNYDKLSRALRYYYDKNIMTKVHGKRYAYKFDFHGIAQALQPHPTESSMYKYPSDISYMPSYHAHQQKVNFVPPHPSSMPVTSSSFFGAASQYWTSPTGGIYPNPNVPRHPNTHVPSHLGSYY
# Outline: (§1)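 Pools of DNA-barcoded human transcription factors, expressed in yeast as GST fusions on glutathione beads and combined with a tag-only sample, were incubated with 200 nmole of a 16-mer random double-stranded DNA library. Incubation took 30 min at room temperature in Tris/NaCl/DTT/glycerol buffer and was followed by washing, 0.1% formaldehyde crosslinking, proximity ligation (BsaI/T4 ligase, 1 h, 37 °C), PCR amplification and sequencing on an Illumina NextSeq500. Binding signal is the ratio of a hexamer's read frequency for a factor to its frequency for the tag-only sample.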
# ELK1 = target: T2, ELK1 (Homo sapiens, UniProt P19419 1-428); conditions: protein: recombinant; tags: N-terminal GST; dsDNA, one strand shown
# T2 sequence: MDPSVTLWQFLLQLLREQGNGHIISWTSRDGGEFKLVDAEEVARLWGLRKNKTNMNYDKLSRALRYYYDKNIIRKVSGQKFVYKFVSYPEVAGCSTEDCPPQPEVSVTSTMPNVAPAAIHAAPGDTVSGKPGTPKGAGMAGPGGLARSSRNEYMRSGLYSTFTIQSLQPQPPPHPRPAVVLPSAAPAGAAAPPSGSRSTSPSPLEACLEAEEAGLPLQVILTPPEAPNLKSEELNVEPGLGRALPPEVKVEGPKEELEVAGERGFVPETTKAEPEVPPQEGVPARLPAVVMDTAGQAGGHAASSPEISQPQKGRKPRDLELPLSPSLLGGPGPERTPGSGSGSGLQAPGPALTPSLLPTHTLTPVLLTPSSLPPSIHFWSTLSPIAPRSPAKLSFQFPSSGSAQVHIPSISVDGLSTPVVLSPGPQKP
# Outline: as §1
# GABPA = target: T3, GABPA (Homo sapiens, UniProt Q06546 1-454); conditions: protein: recombinant; tags: N-terminal GST; dsDNA, one strand shown
# T3 sequence: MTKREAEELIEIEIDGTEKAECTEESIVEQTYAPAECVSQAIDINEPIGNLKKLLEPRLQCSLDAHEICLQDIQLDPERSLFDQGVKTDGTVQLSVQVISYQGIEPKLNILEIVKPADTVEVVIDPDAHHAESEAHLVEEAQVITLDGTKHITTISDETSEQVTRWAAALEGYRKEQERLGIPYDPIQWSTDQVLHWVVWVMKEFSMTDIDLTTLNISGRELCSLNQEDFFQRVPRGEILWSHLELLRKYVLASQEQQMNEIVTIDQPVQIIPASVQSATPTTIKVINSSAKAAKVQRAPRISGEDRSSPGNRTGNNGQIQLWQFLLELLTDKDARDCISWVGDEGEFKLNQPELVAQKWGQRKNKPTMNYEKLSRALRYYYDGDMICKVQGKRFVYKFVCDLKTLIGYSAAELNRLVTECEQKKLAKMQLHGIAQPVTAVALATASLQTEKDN
# Outline: as §1
# ERG = target: T4, ERG (Homo sapiens, UniProt P11308 1-479); conditions: protein: recombinant; tags: N-terminal GST; dsDNA, one strand shown
# T4 sequence: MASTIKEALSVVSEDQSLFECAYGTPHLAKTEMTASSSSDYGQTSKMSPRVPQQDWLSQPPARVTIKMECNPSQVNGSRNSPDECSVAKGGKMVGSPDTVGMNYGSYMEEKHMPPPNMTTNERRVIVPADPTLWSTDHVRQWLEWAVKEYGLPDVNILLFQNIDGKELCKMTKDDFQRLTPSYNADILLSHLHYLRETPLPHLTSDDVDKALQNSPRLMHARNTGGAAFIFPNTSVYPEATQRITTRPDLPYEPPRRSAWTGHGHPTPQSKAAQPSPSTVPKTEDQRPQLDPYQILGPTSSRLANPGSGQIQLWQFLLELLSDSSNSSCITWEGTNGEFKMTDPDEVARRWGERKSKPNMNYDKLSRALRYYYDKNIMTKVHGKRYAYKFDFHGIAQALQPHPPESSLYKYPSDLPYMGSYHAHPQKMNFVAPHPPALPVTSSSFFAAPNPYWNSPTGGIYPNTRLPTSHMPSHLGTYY
# Outline: as §1
# ELF1 = ELF1 (Homo sapiens, UniProt P32519 1-619); conditions: protein: recombinant; tags: N-terminal GST; dsDNA, one strand shown
# Chain of ELF1 (P32519 whole entry): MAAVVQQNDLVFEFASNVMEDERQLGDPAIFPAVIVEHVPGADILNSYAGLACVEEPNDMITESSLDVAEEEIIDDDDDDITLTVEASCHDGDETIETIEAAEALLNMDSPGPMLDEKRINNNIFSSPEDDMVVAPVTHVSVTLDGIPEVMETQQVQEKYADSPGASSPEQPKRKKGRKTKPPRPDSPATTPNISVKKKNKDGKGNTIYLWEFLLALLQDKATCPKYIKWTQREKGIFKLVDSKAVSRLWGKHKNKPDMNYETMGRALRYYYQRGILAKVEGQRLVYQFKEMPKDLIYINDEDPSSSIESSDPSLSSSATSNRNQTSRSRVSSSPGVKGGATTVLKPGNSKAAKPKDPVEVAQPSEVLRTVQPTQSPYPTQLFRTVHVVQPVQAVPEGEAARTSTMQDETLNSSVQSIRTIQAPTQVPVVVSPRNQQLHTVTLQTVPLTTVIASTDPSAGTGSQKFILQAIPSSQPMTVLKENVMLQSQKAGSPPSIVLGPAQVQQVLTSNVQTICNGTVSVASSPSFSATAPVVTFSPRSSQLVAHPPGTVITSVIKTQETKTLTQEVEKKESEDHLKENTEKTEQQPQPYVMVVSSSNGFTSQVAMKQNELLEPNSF
# Outline: as §1
# EHF = target: T5, EHF (Homo sapiens, UniProt Q9NZC4 1-300); conditions: protein: recombinant; tags: N-terminal GST; dsDNA, one strand shown
# T5 sequence: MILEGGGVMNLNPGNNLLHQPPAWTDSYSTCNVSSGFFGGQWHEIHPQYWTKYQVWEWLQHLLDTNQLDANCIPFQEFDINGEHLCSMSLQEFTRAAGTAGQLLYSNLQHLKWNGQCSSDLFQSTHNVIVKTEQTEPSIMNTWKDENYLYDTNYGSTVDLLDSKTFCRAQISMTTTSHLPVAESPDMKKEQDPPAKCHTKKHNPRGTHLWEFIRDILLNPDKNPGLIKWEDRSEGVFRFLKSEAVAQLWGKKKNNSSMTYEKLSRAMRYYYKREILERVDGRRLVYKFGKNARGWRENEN
# Outline: as §1
# SPI1 = SPI1 (Homo sapiens, UniProt P17947 1-270); conditions: protein: recombinant; tags: N-terminal GST; dsDNA, one strand shown
# Outline: as §1
# SPIB = SPIB (Homo sapiens, UniProt Q01892 1-262); conditions: protein: recombinant; tags: N-terminal GST; dsDNA, one strand shown
# Chain of SPIB (Q01892 whole entry): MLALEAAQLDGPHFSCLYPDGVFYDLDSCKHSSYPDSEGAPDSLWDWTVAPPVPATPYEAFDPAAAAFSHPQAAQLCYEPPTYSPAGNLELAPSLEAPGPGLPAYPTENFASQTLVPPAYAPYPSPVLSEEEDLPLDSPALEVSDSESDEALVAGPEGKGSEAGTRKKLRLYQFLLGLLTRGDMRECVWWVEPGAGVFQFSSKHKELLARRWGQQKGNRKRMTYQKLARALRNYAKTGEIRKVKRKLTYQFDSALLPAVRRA
# Outline: as §1
# ELK3 = target: T6, ELK3 (Homo sapiens, UniProt P41970 1-407); conditions: protein: recombinant; tags: N-terminal GST; dsDNA, one strand shown
# T6 sequence: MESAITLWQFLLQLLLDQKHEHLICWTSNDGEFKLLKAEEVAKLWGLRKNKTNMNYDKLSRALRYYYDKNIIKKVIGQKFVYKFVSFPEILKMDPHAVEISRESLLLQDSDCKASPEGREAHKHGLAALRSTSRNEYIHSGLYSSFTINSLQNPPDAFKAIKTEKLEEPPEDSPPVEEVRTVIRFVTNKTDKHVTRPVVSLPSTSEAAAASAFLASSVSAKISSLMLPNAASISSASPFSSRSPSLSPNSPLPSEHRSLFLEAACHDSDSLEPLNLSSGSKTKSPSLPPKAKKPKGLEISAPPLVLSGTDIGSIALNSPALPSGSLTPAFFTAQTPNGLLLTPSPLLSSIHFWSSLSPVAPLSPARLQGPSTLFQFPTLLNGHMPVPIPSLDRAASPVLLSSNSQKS
# Outline: as §1
# FEV = target: T7, FEV (Homo sapiens, UniProt Q99581 1-238); conditions: protein: recombinant; tags: N-terminal GST; dsDNA, one strand shown
# T7 sequence: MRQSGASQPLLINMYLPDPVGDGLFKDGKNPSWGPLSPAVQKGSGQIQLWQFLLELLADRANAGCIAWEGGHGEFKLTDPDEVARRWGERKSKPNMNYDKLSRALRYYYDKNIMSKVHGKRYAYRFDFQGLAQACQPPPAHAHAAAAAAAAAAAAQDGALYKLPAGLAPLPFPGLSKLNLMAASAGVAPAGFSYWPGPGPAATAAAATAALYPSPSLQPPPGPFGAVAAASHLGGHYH
# Outline: as §1
# ETV5 = ETV5 (Homo sapiens, UniProt P41161 1-510); conditions: protein: recombinant; tags: N-terminal GST; dsDNA, one strand shown
# Chain of ETV5 (P41161 whole entry): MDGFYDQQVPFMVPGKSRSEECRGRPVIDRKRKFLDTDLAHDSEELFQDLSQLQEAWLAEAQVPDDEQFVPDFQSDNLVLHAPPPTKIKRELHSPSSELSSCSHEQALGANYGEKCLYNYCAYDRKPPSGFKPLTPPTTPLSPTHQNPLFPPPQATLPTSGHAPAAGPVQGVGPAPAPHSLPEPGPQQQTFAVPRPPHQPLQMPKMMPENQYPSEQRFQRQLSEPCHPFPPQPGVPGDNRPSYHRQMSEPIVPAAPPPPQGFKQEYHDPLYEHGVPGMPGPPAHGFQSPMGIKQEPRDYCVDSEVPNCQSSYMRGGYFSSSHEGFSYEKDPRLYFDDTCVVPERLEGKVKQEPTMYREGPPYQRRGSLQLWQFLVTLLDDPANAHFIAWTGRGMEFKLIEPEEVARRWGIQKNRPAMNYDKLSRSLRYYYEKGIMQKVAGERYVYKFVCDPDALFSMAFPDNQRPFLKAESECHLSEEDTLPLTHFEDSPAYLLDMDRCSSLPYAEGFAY
# Outline: as §1
# HSF1 = HSF1 (Homo sapiens, UniProt Q00613 1-529); conditions: protein: recombinant; tags: N-terminal GST; chain copies: 3; dsDNA, one strand shown
# Chain of HSF1 (Q00613 whole entry): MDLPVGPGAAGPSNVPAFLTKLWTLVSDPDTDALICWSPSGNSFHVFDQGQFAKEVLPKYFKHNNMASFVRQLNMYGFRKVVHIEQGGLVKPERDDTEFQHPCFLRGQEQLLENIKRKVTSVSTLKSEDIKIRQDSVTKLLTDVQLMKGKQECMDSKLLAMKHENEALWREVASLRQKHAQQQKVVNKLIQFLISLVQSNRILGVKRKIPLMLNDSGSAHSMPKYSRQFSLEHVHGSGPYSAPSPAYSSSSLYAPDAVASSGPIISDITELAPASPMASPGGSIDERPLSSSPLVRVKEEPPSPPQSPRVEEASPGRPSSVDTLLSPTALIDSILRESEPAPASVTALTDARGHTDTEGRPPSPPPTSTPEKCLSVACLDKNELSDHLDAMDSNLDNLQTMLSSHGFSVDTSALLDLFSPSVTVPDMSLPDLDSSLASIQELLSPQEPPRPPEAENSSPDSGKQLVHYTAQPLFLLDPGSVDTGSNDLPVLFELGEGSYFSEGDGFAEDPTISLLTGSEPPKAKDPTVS
# Outline: as §1
# SPIC = target: T8, SPIC (Homo sapiens, UniProt Q8N5J4 1-248); conditions: protein: recombinant; tags: N-terminal GST; dsDNA, one strand shown
# T8 sequence: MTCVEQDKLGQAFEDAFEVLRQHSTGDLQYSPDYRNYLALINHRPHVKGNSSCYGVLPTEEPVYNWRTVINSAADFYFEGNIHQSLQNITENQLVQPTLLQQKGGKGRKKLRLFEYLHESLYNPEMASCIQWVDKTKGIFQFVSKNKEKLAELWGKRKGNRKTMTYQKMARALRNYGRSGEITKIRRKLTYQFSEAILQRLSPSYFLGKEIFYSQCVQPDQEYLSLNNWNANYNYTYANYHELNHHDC
# Outline: as §1
# ELF4 = ELF4 (Homo sapiens, UniProt Q99607 1-663); conditions: protein: recombinant; tags: N-terminal GST; dsDNA, one strand shown
# Chain of ELF4 (Q99607 whole entry): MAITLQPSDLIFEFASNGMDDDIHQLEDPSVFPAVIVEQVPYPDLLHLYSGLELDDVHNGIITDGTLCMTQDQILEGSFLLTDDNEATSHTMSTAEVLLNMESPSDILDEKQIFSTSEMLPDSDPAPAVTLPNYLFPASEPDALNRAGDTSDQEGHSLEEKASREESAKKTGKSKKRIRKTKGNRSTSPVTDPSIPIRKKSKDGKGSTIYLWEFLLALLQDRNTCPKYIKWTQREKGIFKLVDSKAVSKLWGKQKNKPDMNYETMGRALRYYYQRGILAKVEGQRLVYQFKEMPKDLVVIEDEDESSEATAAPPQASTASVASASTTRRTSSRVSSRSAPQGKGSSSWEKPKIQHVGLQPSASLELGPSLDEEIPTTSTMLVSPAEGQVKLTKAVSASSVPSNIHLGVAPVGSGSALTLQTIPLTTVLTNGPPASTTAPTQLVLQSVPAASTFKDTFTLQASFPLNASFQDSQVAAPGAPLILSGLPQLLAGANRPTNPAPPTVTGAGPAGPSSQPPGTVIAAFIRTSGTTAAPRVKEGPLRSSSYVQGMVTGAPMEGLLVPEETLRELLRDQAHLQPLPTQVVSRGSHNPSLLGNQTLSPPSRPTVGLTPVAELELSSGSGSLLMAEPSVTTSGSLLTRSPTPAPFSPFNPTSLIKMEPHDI
# Outline: as §1
# ELK4 = target: T9, ELK4 (Homo sapiens, UniProt P28324-2 1-405); conditions: protein: recombinant; tags: N-terminal GST; dsDNA, one strand shown
# T9 sequence: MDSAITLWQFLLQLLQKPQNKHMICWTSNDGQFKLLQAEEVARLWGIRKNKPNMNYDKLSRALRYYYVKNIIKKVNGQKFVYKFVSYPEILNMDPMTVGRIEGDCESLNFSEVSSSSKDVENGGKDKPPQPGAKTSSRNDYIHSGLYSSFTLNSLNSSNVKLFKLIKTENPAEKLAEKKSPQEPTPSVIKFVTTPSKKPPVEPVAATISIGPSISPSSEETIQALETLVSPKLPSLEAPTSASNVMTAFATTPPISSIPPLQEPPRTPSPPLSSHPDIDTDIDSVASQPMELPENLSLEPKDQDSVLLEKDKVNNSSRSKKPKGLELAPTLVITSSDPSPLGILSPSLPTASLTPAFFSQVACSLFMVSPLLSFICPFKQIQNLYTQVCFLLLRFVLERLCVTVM
# Outline: as §1
# ETV2 = target: T10, ETV2 (Homo sapiens, UniProt O00321 1-342); conditions: protein: recombinant; tags: N-terminal GST; dsDNA, one strand shown
# T10 sequence: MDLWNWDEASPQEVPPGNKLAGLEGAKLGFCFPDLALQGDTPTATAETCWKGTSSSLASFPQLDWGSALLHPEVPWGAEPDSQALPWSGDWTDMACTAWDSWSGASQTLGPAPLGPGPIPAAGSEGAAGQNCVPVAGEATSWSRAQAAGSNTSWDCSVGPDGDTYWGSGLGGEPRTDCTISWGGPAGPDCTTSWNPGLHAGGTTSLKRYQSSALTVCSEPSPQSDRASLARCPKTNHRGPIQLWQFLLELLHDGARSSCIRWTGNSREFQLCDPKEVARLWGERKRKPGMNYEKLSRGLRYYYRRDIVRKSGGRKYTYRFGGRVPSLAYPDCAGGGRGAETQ
# Outline: as §1
# ELF3 = target: T11, ELF3 (Homo sapiens, UniProt P78545 1-371); conditions: protein: recombinant; tags: N-terminal GST; dsDNA, one strand shown
# T11 sequence: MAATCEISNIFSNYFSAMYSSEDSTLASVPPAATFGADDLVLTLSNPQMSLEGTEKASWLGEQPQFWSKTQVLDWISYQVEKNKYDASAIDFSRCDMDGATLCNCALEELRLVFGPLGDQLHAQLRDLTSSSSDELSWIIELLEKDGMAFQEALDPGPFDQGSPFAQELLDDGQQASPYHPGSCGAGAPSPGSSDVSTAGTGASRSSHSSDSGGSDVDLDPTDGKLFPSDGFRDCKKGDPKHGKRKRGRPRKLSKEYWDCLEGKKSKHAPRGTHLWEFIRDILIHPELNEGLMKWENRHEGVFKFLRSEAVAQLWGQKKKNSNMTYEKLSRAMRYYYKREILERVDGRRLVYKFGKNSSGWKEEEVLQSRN
# Outline: as §1
# CRX = CRX (Homo sapiens, UniProt O43186 1-299); conditions: protein: recombinant; tags: N-terminal GST; dsDNA, one strand shown
# Chain of CRX (O43186 whole entry): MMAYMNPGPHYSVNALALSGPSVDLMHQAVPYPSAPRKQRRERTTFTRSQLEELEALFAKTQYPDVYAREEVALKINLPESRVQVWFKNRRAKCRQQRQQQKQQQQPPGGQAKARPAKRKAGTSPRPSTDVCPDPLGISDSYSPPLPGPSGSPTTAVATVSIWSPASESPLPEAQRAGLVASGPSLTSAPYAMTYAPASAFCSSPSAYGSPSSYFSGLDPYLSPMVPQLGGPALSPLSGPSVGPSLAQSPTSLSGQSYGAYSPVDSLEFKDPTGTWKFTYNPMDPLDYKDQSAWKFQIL
# Outline: as §1
# ETV1 = ETV1 (Homo sapiens, UniProt P50549 1-477); conditions: protein: recombinant; tags: N-terminal GST; dsDNA, one strand shown
# Chain of ETV1 (P50549 whole entry): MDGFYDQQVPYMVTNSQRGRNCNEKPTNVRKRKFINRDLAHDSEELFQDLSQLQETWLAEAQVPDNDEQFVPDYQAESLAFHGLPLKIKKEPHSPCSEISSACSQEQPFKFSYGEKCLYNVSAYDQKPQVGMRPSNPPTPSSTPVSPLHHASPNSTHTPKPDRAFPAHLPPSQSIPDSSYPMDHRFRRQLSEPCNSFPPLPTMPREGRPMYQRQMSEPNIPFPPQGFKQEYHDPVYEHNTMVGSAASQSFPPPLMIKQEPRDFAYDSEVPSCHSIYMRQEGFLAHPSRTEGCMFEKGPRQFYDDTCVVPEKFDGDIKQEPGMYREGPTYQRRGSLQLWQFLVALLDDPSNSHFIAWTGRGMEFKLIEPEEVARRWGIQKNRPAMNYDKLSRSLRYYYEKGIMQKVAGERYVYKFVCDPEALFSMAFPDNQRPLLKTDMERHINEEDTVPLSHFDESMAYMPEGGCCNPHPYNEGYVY
# Outline: as §1
sequence,measurement,setting,value
TAAAAT,binding signal,FLI1,"1.17 fold enrichment (6-mer frequency, TF over GST control)"
same,binding signal,ELK1,"1.2 fold enrichment (6-mer frequency, TF over GST control)"
same,binding signal,GABPA,"1.25 fold enrichment (6-mer frequency, TF over GST control)"
same,binding signal,ERG,"1.19 fold enrichment (6-mer frequency, TF over GST control)"
same,binding signal,ELF1,"1.24 fold enrichment (6-mer frequency, TF over GST control)"
same,binding signal,EHF,"1.1 fold enrichment (6-mer frequency, TF over GST control)"
same,binding signal,SPI1,"1.25 fold enrichment (6-mer frequency, TF over GST control)"
same,binding signal,SPIB,"1.2 fold enrichment (6-mer frequency, TF over GST control)"
same,binding signal,ELK3,"1.1 fold enrichment (6-mer frequency, TF over GST control)"
same,binding signal,FEV,"1.14 fold enrichment (6-mer frequency, TF over GST control)"
same,binding signal,ETV5,"1.22 fold enrichment (6-mer frequency, TF over GST control)"
same,binding signal,HSF1,"1.48 fold enrichment (6-mer frequency, TF over GST control)"
same,binding signal,SPIC,"1.19 fold enrichment (6-mer frequency, TF over GST control)"
same,binding signal,ELF4,"1.2 fold enrichment (6-mer frequency, TF over GST control)"
same,binding signal,ELK4,"1.2 fold enrichment (6-mer frequency, TF over GST control)"
same,binding signal,ETV2,"1.34 fold enrichment (6-mer frequency, TF over GST control)"
same,binding signal,ELF3,"1.27 fold enrichment (6-mer frequency, TF over GST control)"
same,binding signal,CRX,"1.76 fold enrichment (6-mer frequency, TF over GST control)"
same,binding signal,ETV1,"1.22 fold enrichment (6-mer frequency, TF over GST control)"

# Source: article PMC7862700, “An all-to-all approach to the identification of sequence-specific readers for epigenetic DNA modifications on cytosine”
